Nrf2 activator = activates Nrf2 signaling; AREc32 ARE-luciferase reporter (MCF7-derived line), luminescence, 24 h; Potency, µM (series often up to 46.1 µM), for inactives: top-dose activation, hits mostly activators; 410,000 tested, 0.31% active; note: potency is the fitted concentration of half-maximal effect; % of control where 0% means no effect; nearly all actives have a fitted effect of over 65% in size
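ARE-driven firefly luciferase activity in AREc32 cells measured after a 24 hr compound exposure at 37 deg C, using Steady-Glo reagent and a 30 min room-temperature hold.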
DRD3 antagonist = antagonists of human D3 dopamine receptor; AID 652054; 360,000 tested, 2.5% active; max response, negative = inhibition, %; P35462; D3R cells, DiscoveRx beta-arrestin luminescence, antagonist mode; stronger effect = lower value; in the data active = max response below about -50%; inconclusive = no clear call, values can overlap the other calls; note: % is set by controls: 0 for no effect and ±100 for the full control effect
Target sequence (P35462 whole entry, looked up): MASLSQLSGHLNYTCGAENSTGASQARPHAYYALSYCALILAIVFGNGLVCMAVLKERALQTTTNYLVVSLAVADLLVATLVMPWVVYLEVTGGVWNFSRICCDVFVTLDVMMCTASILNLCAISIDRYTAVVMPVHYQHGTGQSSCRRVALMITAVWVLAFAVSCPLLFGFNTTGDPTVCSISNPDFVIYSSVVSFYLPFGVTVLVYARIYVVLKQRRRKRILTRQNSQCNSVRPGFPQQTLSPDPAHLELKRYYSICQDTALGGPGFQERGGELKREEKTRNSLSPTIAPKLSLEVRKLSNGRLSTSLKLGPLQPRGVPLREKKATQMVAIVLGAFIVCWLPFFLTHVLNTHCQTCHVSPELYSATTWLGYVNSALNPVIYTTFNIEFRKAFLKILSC
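Cells expressing the human receptor were seeded at 1500 cells/well, incubated overnight at 37 degrees C in 5% CO2, then exposed to library compounds with dopamine controls for 90 minutes at 37 degrees C before luminescent detection.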
DRD3 agonist = agonists of human D3 dopamine receptor; P35462; AID 652048; D3R DiscoveRx beta-arrestin cells, luminescence, 90 min; 410,000 tested, 0.58% active; max activation, %; in the data active = max activation above about 30%; note: 0% is about no effect
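Cells at 1500/well, incubated overnight, then treated with pinned compounds (dopamine as control) for 90 min at 37 degrees C. DiscoveRx reagent added for 30 - 60 minutes at room temperature; luminescence read.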
Glioma ERSR ind = inducers of ER stress response in human glioma cells; U87-MG GRP78 promoter luciferase reporter, 16 h; Potency, µM, for the others: at the highest dose activation, usual class: activators; 420,000 tested, 0.02% active; AID 602332; note: potency is the fitted concentration of half-maximal effect; series mostly up to about 76 µM; % of control where 0% means no effect; nearly all actives have a fitted effect of over 35% in size
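Stably transfected U87-MG glioma cells carrying a GRP78-based luciferase sensor; 16 h compound incubation. Luminescence end-point read 10 min after Bright-Glo addition at room temperature.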
* hit, by the source's call; ? = inconclusive; . = no result given. Rows were chosen to be rich in hits. Some 3% of all compounds tested hit in one or more screens of this group. Unless noted, calls come from the whole dose curve; as a rule, active = well fitted curve in the direction sought with a large enough effect; inconclusive = small, poorly fitted or top-dose-only effect, or another doubt; inactive = no such curve, though single readings can be large; an effect the other way counts as inactive or inconclusive.

SMILES	Nrf2 activator	DRD3 antagonist	DRD3 agonist	Glioma ERSR ind
COc1ccc(CN2CCc3cc(OC)c(OC)cc3C2)cc1O	-0.9%	-57.6*	-55.8	-1.8%
COc1ccc(S(=O)(=O)N2CCCCCC2)cc1NC(=O)CN(C)Cc1ccc2c(c1)OCO2	0.1%	-68.1*	-22.0	-1.6%
CCC(C)n1c(=O)c2sccc2n2c(CCCC(=O)Nc3ccc(F)cc3)nnc12 (centres undefined)	0.8%	.	-20.1	-1.7%
O=C(COc1ccccc1C(=O)Nc1ccccc1)Nc1cccc([N+](=O)[O-])c1	.	.	.	-3.6%
C#CCOCCOCCOCCNc1nc(N2CCN(C(=O)[C@H]([C@@H](C)CC)n3cc([C@@H](N)Cc4ccc(O)cc4)nn3)CC2)nc(N2CCN(C(=O)[C@H](Cc3cc4ccccc4[nH]3)n3cc([C@@H](N)CC(C)C)nn3)CC2)n1	10.6%	-50.3*	-10.2	-3.8%
O=C(Nc1nc2ccsc2c(=O)s1)c1ccco1	1.26µM*	14.3	5.2	6.2%
O=C(CN1CCC(C(=O)c2ccc(Cl)cc2)CC1)Nc1ccc2c(c1)OCCO2	-0.6%	-76.3*	-26.8	-5.6%
O=C(Nc1nc2ccccc2n1CCN1CCCC1)c1ccc(Cl)cc1	5.4%	-6.9	-27.5	-4.3%
Cc1c(C(c2cccc([N+](=O)[O-])c2O)c2c(C)n(C)n(-c3ccccc3)c2=O)c(=O)n(-c2ccccc2)n1C	0.5%	-22.8	-7.6	-2.8%
CNc1ccc(Br)cc(C(=O)/C=C/c2ccc(Cl)cc2Cl)c1=O	8.91µM*	?	-8.5	-11.9%
Cc1c(C(=O)NCc2ccc(F)cc2)sc2ncnc(NCC3CCCO3)c12 (centres undefined)	.	.	.	-4.4%
CCCCCCN1CCN(C2CN(C3CCCCC3)S(=O)(=O)C2)CC1 (centres undefined)	1.4%	-116.7*	-13.6	-4.9%
COc1ccc(-n2c(C)cc(C(=O)NC3CCCCC3)c2C)cc1	17.8µM*	7.1	-1.6	-0.3%
CC1(Cc2ccccc2Cl)C(=O)Nc2c(Cl)cccc21 (centres undefined)	2.3%	0.0	-15.2	-3.1%
COc1ccccc1C(CNC(=S)NCc1ccccc1)N1CCCC1 (centres undefined)	0.5%	-28.3	-20.4	-4.7%
Cc1ccc(CNC(=O)CN2CCCC(C)C2)cc1 (centres undefined)	-0.6%	-71.5*	-5.9	-3.4%
CC(C)C[C@H]1CNC(=S)N1CC1CCN(CC2CCC(C(C)(C)C)CC2)CC1 (some centres undefined)	3.8%	-62.7*	-43.7	-1.5%
O=C(Nc1ccccc1)OCC(CN1CCCCC1)OC(=O)Nc1ccccc1 (centres undefined)	0.0%	-89.2*	-79.9	-2.4%
COc1ccc(CN2CCOc3c(O)cc(-c4cc(C)c5ccc(F)cc5n4)cc3C2)c(O)c1	.	.	.	-2.2%
Brc1ccc2c(c1)CN1CCCC1=N2	-0.5%	-50.2*	-7.4	-5.0%
Cc1cc(C(=O)Nc2cccc(-c3nc(CNC(=O)c4ccccc4C(F)(F)F)c(C)o3)c2)c(C)o1	.	.	.	-2.0%
O=C(Cc1ccc[nH]c1=O)c1ccc(F)cc1	.	.	.	-1.8%
COc1ccc(Br)cc1C(=O)Nc1ccc(Cc2ccncc2)cc1	8.7%	11.4	-12.5	3.2%
CCCCCN(C(=O)CCC(=O)OCC(=O)N(CC#N)c1ccccc1)c1c(N)n(CCCC)c(=O)[nH]c1=O	-0.8%	-54.3*	0.3	-4.1%
CCCc1nc([N+](=O)[O-])c(S(=O)(=O)c2ccccc2)n1CC(C)C	5.62µM*	-19.7	10.2	-11.9%
SMILES	Nrf2 activator	DRD3 antagonist	DRD3 agonist	Glioma ERSR ind
Cc1ccc2[nH]c(C)cc(=O)c2c1	.	.	.	44.7µM*
COc1cc(C)ccc1OCCCCNCc1ccccc1	0.2%	-21.3	-14.3	1.0%
COc1ccccc1/C=C/C(=O)OCCN1CCOCC1	2.4%	5.1	-5.7	-1.0%
COc1ccc(CNS(=O)(=O)c2cccc(S(=O)(=O)N3CCOCC3)c2)cc1	0.2%	-93.2*	11.4	-3.8%
CC1=C(CO)C(=O)OC([C@@H](C)C2CC[C@H]3C4C[C@H]5O[C@]56[C@@H](O)C=CC(=O)[C@]6(C)C4CC[C@]23C)C1 (some centres undefined)	-2.4%	-135.6*	-67.4	-10.7%
CC1=NC(=O)C(N=Nc2ccccc2)N1c1ccccc1 (centres undefined)	12.3%	-58.4*	-3.0	1.7%
O=c1[nH]c(=S)c2n[nH]nc2[nH]1	.	.	.	-0.7%
COc1ccc(C(=O)NC(NC(=S)Nc2ccc(S(N)(=O)=O)cc2)C(Cl)(Cl)Cl)cc1 (centres undefined)	-0.2%	-75.3*	-1.9	-3.4%
O=[N+]([O-])c1cc(CN2CCOCC2)c2cccnc2c1O	0.6%	-1.1	5.7	-1.2%
Cc1ccccc1NC(=O)CC1SC(=O)N(c2ccccc2)C1=O (centres undefined)	5.4%	-91.9*	0.8	1.9%
Nc1cccc[n+]1C(c1ccnc2ccccc12)[n+]1ccccc1N	.	.	.	-2.7%
CCOC(=O)N1CCC(NC(=O)c2ccc3c(c2)N(Cc2ccccc2)C(=O)c2ccccc2S3=O)CC1 (centres undefined)	-0.9%	.	47.2*	-0.7%
CC(=O)c1cccc(CN2CCN(Cc3ccc(C)cc3)C(CCO)C2)c1 (centres undefined)	-0.7%	-74.2*	-22.1	-1.7%
O=C(N/N=C/C=C/c1ccco1)c1cccc([N+](=O)[O-])c1	2.24µM*	6.4	-2.4	0.1%
CSCC[C@H](NC(=O)[C@H](Cc1c[nH]c2ccccc12)NC(=O)CNC(=O)[C@H](Cc1ccc(O)cc1)NC(=O)[C@H](C)NC(=O)[C@H](CCC(=O)O)NC(=O)[C@H](CCC(=O)O)NC(=O)[C@H](CCC(=O)O)NC(=O)[C@H](CCC(=O)O)NC(=O)[C@H](CCC(=O)O)NC(=O)[C@H](CC(C)C)NC(=O)[C@H](Cc1c[nH]c2ccccc12)NC(=O)[C@@H]1CCCN1C(=O)CNC(=O)[C@@H]1CCC(=O)N1)C(=O)N[C@@H](CC(=O)O)C(=O)N[C@@H](Cc1ccccc1)C(=O)NCC(=O)O	.	.	.	-6.7%
Cc1ccc(CN2CCc3nnc(C(NC(=O)c4ccoc4)C(C)C)n3CC2)cc1C (centres undefined)	.	.	.	-0.1%
CCOC(=O)C1CCN(CCCSc2ccc(C)cc2)CC1	-0.8%	-86.7*	-21.2	-3.2%
COc1ccc(C(CNC(=O)C(C)Oc2ccc(Br)cc2)N2CCCC2)cc1 (centres undefined)	0.5%	-81.2*	-23.3	1.1%
COc1cc([N+](=O)[O-])ccc1NC(=O)N1CCC2(CC1)Nc1cc(F)ccc1-n1cccc12	3.3%	.	-21.3	-3.4%
Cc1onc(-c2ccccc2)c1C(=O)NCCN1Cc2ccccc2OC(c2ccsc2)C1 (centres undefined)	.	.	.	-4.5%
O=S(=O)(c1ccc(Cl)cc1)N1CCN(C2CCN(Cc3ccccc3)CC2)CC1	4.0%	-62.6*	-11.9	-3.7%
CCOC(=O)/C=C(\C)N1N=C(c2ccccc2)CC1c1ccccc1 (centres undefined)	12.6µM*	-11.2	0.6	4.5%
Cc1ccccc1OCCn1c(=N)n(C(C)C)c2ccccc21	8.7%	.	-15.1	-3.7%
c1ccc(C(c2ccccc2)c2noc(CN3CCN(CC4CC4)CC3)n2)cc1	-0.1%	-63.0*	-20.9	-4.7%
O=C1CC(Sc2nnc(-c3ccccc3)o2)C(=O)N1c1ccccc1 (centres undefined)	?	-14.6	-2.4	6.8%
SMILES	Nrf2 activator	DRD3 antagonist	DRD3 agonist	Glioma ERSR ind
CC(=O)NC(=S)Nc1ccc(S(=O)(=O)N2CCOCC2)cc1	0.2%	8.1	3.7	-0.4%
CCn1c(SCC(=O)Nc2ccc(Cl)cc2)nc2nc3c(cc2c1=O)CCCC3	-0.1%	22.9	25.2	-1.9%
Cc1ccc(NC(=O)CN2CCN(c3ccccn3)CC2)cc1S(=O)(=O)N(C)C	2.6%	69.8	61.7*	-1.2%
CCCCCC(=O)Nc1cccc(C2=NOC3(C2)C[C@@H](C(N)=O)N(C(=O)c2cc([N+](=O)[O-])cc([N+](=O)[O-])c2)C3)c1 (some centres undefined)	-0.3%	25.4	14.1	-2.7%
C=CCOc1cccc(C2/C(=C(/O)c3ccc(Cl)cc3)C(=O)C(=O)N2CCN2CCOCC2)c1 (centres undefined)	0.8%	-56.0*	0.4	-6.2%
COc1ccc(C(CNC(=O)c2cccc(S(=O)(=O)N(C)c3ccccc3)c2)N2CCCC2)cc1 (centres undefined)	-0.5%	-66.0*	-24.7	-3.0%
COc1cccc(Cc2nc3cccnc3n2C2CCN(Cc3ccc(C)s3)CC2)c1	.	.	.	-6.8%
